Assay outcomes as filed in PubChem.
Tg IFNy HTS: T. gondii growth inhibition with IFN-gamma, primary screen, cell-based. Toxoplasma gondii growth in IFN-gamma-treated host cells; active compounds read low. activity change, negative = inhibition, % (no concentration beside the values). hit rate 3.8% among 69,000; in the data active means activity change below about -70%, passing the limit was not always enough;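 further: host cells are HeLa cells infected with Toxoplasma gondii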
The depositor's hits bear a star; ! = repeats disagree. Only a selection was taken, and hits are over-represented in it overall.

For O=C(c1ccccc1Br)N1CCc2c([nH]c3ccccc23)C1c1ccc(Cl)cc1 (centres undefined) the results were Tg IFNy HTS 357.5.
For O=C(Nc1ccc(-c2nc(-c3ccccc3)co2)cc1)c1ccc2c(c1)OCO2 the results were Tg IFNy HTS 7.1.
Screening CSc1ncnc2c1nnn2Cc1ccccc1Cl returned Tg IFNy HTS -28.1.
Screening Cc1oc(-c2ccc(OC(C)C)cc2)nc1CSc1nc2ncccc2o1 returned Tg IFNy HTS -95.6*.
For COc1cc([C@@H]2c3cc4c(cc3C(OC3OC5COC(C)OC5C(O)C3O)C3OCC(=O)[C@@H]32)OCO4)cc(OC)c1O (some centres undefined) the results were Tg IFNy HTS -81.0*.
`CCOC(=O)c1cc2ccsc2n1Cc1ccc(F)cc1` gave Tg IFNy HTS 17.5.
O=C(c1ccc2c(c1)OCO2)N1CC[C@@H]2[C@H](CO)Nc3ccc(C#Cc4ccccc4)cc3[C@@H]21 was read as Tg IFNy HTS -36.5.
CC(C)n1c(/C=C/[C@@H](O)C[C@@H](O)CC(=O)O)c(-c2ccc(F)cc2)c2ccccc21 was read as Tg IFNy HTS -77.8*!.
Screening CC(C)(COC(=O)Nc1ccc(Cl)cc1)n1cccc1 returned Tg IFNy HTS 10.0.
For COc1cc2c(cc1CN1CCCN(c3ccccc3)CC1)OCO2 the results were Tg IFNy HTS -1.8.
Cc1ccc(OCc2nc(Cc3nc(-c4ccccc4)oc3C)no2)cc1 was read as Tg IFNy HTS -63.4.
`Cc1ccc(C(=O)N2CCC(N3CCOCC3)CC2C(=O)O)cn1` (centres undefined) gave Tg IFNy HTS 59.8.
COc1ccc(CCNC(=O)Cc2ccccc2)cc1OC was read as Tg IFNy HTS -48.1.
Screening Nc1ncnc2c1ncn2C1CCCO1 (centres undefined) returned Tg IFNy HTS 15.9.
COc1ccc(CNC(=O)Cn2ncc3c(N4CCCCCC4)ncnc32)cc1 was read as Tg IFNy HTS 6.3.
Screening Cc1cc2c(cc1O)NC(=O)CC2c1nccs1 (centres undefined) returned Tg IFNy HTS -29.1.
For CC(C)(C)c1ccc(-c2noc(CSc3ccccn3)n2)cc1 the results were Tg IFNy HTS 178.3.
`CCOc1ccc(-c2nc3c(s2)CN(S(=O)(=O)c2ccc(OCC)cc2)CC3)cc1` gave Tg IFNy HTS 37.1.
O=C(O)c1ccc2nc3c(nc2c1)-c1cccc2cccc-3c12 was read as Tg IFNy HTS -109.6*.
For O=C(Nc1ccc(Cl)cc1)OCc1cccc(COC(=O)Nc2ccc(Cl)cc2)n1 the results were Tg IFNy HTS -98.5*.
`COc1ccccc1OCC(=O)NCCc1csc(-c2cccc(F)c2)n1` gave Tg IFNy HTS 48.2.
Screening CC(C)Nc1ncc(-c2nccn2Cc2ccc(F)c(F)c2)cn1 returned Tg IFNy HTS -45.8.
CCOc1ccccc1C(=O)NCCc1csc(-c2ccc(Cl)cc2)n1 was read as Tg IFNy HTS -79.5*.
`Cn1cc(/C=C2\C(=O)Nc3cccnc32)c2ccccc21` gave Tg IFNy HTS 38.2.
Screening COc1ccc(S(=O)(=O)N(C)C[C@H]2OCCCC[C@H](C)Oc3ccc(NC(=O)Cc4ccccc4)cc3C(=O)N([C@@H](C)CO)C[C@H]2C)cc1 returned Tg IFNy HTS -64.4.
Cc1ccc(C(=O)N2CC[C@@H]3[C@@H]2CCC(=O)N3Cc2csc(C)n2)o1 was read as Tg IFNy HTS 61.9.
C=CC(=O)Nc1cccc(Nc2nc(Nc3ccc(N4CCN(C(C)=O)CC4)cc3OC)ncc2C(F)(F)F)c1 was read as Tg IFNy HTS 1.8.
Screening COCCN1C(=O)CCc2cc(NS(=O)(=O)c3ccc(C)cc3)ccc21 returned Tg IFNy HTS 39.4.
Screening CCOc1ccc(-c2nc3c(s2)CN(S(=O)(=O)c2ccccc2)CC3)cc1 returned Tg IFNy HTS -48.9.
For CC1CCCCN1CCNC(=O)c1nc(-c2ccc(Cl)cc2)n2c1CCCCC2 (centres undefined) the results were Tg IFNy HTS 6.3.
c1ccc(SSc2ccccc2)cc1 was read as Tg IFNy HTS 9.5.
O=C(Cn1ncc2c(N3CCCCCC3)ncnc21)NCc1ccc(F)cc1F was read as Tg IFNy HTS -92.7*.
Screening OC(CN1CCN(c2ccccn2)CC1)c1ccc2c(c1)OCCCO2 (centres undefined) returned Tg IFNy HTS 6.7.
Screening CC(C)N1C(=O)N(C)C2(CCN(Cc3ccc4c(c3)Cc3ccccc3-4)CC2)C1=O returned Tg IFNy HTS 8.1.
For CC(=O)Nc1ccc(S(=O)(=O)N2CCC(Cc3cc(N)nc(C)n3)CC2)cc1 the results were Tg IFNy HTS -2.6.
`Cn1nnnc1SCCNC1CCC2(CCNCC2)CC1` gave Tg IFNy HTS -2.4.
For CCCc1nnc(NC(=O)CN2CCCC2c2c(C)noc2C)s1 (centres undefined) the results were Tg IFNy HTS 98.5.
